Assay outcomes: PubChem, National Center for Advancing Translational Sciences (NCATS)
Pf growth 96h – P. falciparum growth inhibition at 96 hour, primary screen for plastid delayed-death inhibitors. actives 6.9% (n = 320,000). Potency, µM (series often up to 28.7 µM), inactives show at the highest dose activity change, negative = inhibition, most hits filed as inhibitors. AID 504834. P. falciparum luciferase reporter growth, 96 h; note: potency is the fitted concentration of half-maximal effect
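96 h incubation, 37 C, 5% CO2, of luciferase-reporter P. falciparum-infected RBCs (2% hematocrit, 0.05% parasitemia final) with test compounds; endpoint luminescence.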
Pf growth 48h – P. falciparum growth inhibition at 48 hours (one generation) | AID 504832 | Potency, µM (top dose mostly 28.7 µM), without a hit: at the top dose activity change, negative = inhibition, most hits filed as inhibitors | actives 5.9% (n = 310,000) | P. falciparum luciferase growth in erythrocytes, 48 h; note: potency is the fitted concentration of half-maximal effect
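Compounds are pin-transferred into medium, infected erythrocytes (2% hematocrit, 0.1% parasitemia final) are added, and plates sit one parasite generation at 37 C in 5% CO2. Detection reagent is then added and luminescence measured.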
Sm TGR inh – S. mansoni TGR enzyme inhibition. Q962Y6. purified TGR, DTNB reduction, TNB absorbance 405 nm. Potency, µM (highest dose often 114 µM), without a hit: at the top dose activity change, negative = inhibition, actives largely listed as inhibitors. actives 3% (n = 360,000). AID 485364; note: potency is the fitted concentration of half-maximal effect; nearly all actives have a fitted effect of over 60% in size
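Kinetic colorimetric format: TGR-catalysed, NADPH-driven DTNB reduction monitored via TNB absorbance. Enzyme dispensed at 20 nM; compound exposure 15 min at room temperature before reaction start.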
Giardia FBPA inh – Giardia lamblia aldolase inhibition; purified Giardia FBPA; actives 0.71% (n = 290,000); A8B2U2; Potency, µM (top dose mostly 59.6 µM), for the others: at the highest dose activity, negative = inhibition, most hits filed as inhibitors; note: potency is the fitted concentration of half-maximal effect; nearly all actives have a fitted effect of over 55% in size
Target sequence (A8B2U2 whole entry, looked up): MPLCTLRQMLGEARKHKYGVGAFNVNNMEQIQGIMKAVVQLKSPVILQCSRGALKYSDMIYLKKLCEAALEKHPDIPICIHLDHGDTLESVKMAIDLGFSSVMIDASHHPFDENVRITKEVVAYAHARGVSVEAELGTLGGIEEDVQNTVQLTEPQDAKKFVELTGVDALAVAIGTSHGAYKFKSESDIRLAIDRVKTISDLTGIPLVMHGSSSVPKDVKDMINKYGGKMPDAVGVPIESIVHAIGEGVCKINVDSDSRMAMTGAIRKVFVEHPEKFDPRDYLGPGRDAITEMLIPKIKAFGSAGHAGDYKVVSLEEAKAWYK
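Giardia FBPA (40 nM reagent) was preincubated 10 min at RT with compound (up to 57.5 uM final), then substrate plus GAPDH/TPI/NAD/arsenate coupling system with diaphorase/resazurin was added; resorufin fluorescence (525/598 nm) was read after 20 min.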
HCMV inh – blocks human cytomegalovirus replication. HFF cells, HCMV-luciferase reporter, 72 h; active compounds read low. activity change, negative = inhibition, % at 57.5 µM. actives 4.5% (n = 410,000). AID 1259415; in the data active = activity change below about -60%; inconclusive = no clear call, values can overlap the other calls; inactive = above about -39%
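Luciferase read-out from HCMV-luciferase-infected HFFs (MOI 1 PFU/cell) 72 h post infection at 37C; compounds added after 16 h cell attachment; activity normalized between buffer-only basal and Salinomycin (10uM) inhibitor controls.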
The depositor's hits bear a star; ? = inconclusive; . = no result given; [ ] = remark or other dose. An excerpt weighted towards active compounds, which were near 14% of everything screened. Unless noted, calls come from the whole dose curve; as a rule, active = well fitted curve in the direction sought with a large enough effect; inconclusive = small, poorly fitted or top-dose-only effect, or another doubt; inactive = no such curve, though single readings can be large; an effect the other way counts as inactive or inconclusive. % is set by controls: 0 for no effect and ±100 for the full control effect.

SMILES	Pf growth 96h	Pf growth 48h	Sm TGR inh	Giardia FBPA inh	HCMV inh
CCOC(=O)c1[nH]c2ccc(Br)cc2c1NC(=O)CCN1CCOCC1	?	23%	4%	3%	31
O=C(Nc1cccc2c1CCCC2)c1ccc(Cl)c([N+](=O)[O-])c1	0%	-10%	3%	-9%	-26
O=C(/C=C/c1cccnc1)c1ccc([N+](=O)[O-])cc1	5%	1%	8.9µM*	?	149
CCn1c(=NC(=O)c2ccc(S(=O)(=O)N(C)C)cc2)sc2cccc(OC)c21	?	8.3µM*	2%	-13%	-28
COc1cc(C(=O)Nn2cnnc2)ccc1OC(F)F	24%	18%	13%	5%	-18
COC(=O)CCCC1=CC2=CC(=O)C(C)(OC(=O)c3cccs3)C(=O)C2=CN1c1ccc(OC)cc1 (centres undefined)	13µM*	6.6µM*	-9%	?	-35
O=C(Oc1ccc2ccc(=O)oc2c1)c1ccccc1	9.3µM*	10%	0%	-2%	16
Cc1occc1-c1nnc(SCC(=O)N2CCCC(C)C2)o1 (centres undefined)	?	-19%	?	.	-5
CC(C)N(C1=CC(=O)OC12CCCCC2)C(C)C	-3%	-7%	11%	2%	-16
Cc1ccc(C)c(N2N=C(C(=O)Nc3ccc(N4CCOCC4)cc3)CCC2=O)c1	66%	?	2%	.	.
COc1cccc(OCCN2CCN(c3ncnc4c3cnn4-c3ccccc3)CC2)c1	9.3µM*	12µM*	18%	0%	0
N#CC1(c2ccccc2)CCN(C2CC(=O)N(c3cccc(F)c3)C2=O)CC1 (centres undefined)	8.3µM*	105%	45µM*	2%	-29
CCC(C)NC(=S)Nc1ccc2nc(N3CCN(CC)CC3)cc(C)c2c1 (centres undefined)	?	0%	?	0%	-30
CCc1ccc(OCc2ccc(C(=O)O)o2)cc1	7%	207%	35µM*	15%	-20
CNC(C)C(=O)NC(C(=O)N1CCCC1C(=O)NNc1ccccc1)C(C)C (centres undefined)	80%	?	-3%	.	?
Fc1cccc(Cl)c1Cn1c(-c2cccs2)nc2ccccc21	.	.	1%	.	-63*
COc1ccc(-n2nc(C(=O)NCC(=O)Nc3cc(OC)c(OC)c(OC)c3)c3ccccc3c2=O)cc1OC	?	?	1%	7%	?
O=C(COc1ccccc1)Nc1ncc2c(n1)CCCC2=O	-3%	3%	-19%	-1%	-62*
CCOc1cccc(CN2CCC(Oc3ccc(C(=O)N4CCCC4)cc3)CC2)c1	?	?	-9%	.	18
Cc1cccc2cc(C#N)c(NCCNC(=O)COc3ccccc3)nc12	-7%	8%	-5%	16µM*	-23
Cc1ccc(CNC(=O)C2CC3Cn4c(nc5cc6ccccc6cc54)C3N2C)o1 (centres undefined)	35%	?	45µM*	-9%	-101*
CCN(CC)C(=O)CN(c1cc2c(cc1OC)oc1ccccc12)S(=O)(=O)c1ccc(C)cc1	.	12µM*	-1%	0%	76
CCCCN1C(=O)C(O)(c2c(C)[nH]c3ccccc23)c2ccccc21 (centres undefined)	.	.	7%	.	15
Cc1cccc2cc3c(nc12)SC(=NCC1CCCO1)N(Cc1ccco1)C3 (centres undefined)	-6%	4.1µM*	?	0%	.
CCCn1nc(NC(=O)c2cccc(Cl)c2)c2cc3cccc(C)c3nc21	.	.	8%	.	-3
SMILES	Pf growth 96h	Pf growth 48h	Sm TGR inh	Giardia FBPA inh	HCMV inh
Cc1ccc(N(Cc2ccccc2)C(=O)c2cc(S(=O)(=O)N3CCOCC3)ccc2F)cc1	?	12µM*	0%	.	?
Fc1ccc(CNc2ccc(N3CCN(Cc4ccccc4)CC3)cc2)cc1	9.3µM*	-22%	?	0%	?
O=c1nc(N2CCCCC2)nc(Nc2ccccc2)[nH]1	17%	.	-9%	-8%	-6
CC(C)c1ccc(NC(=O)C2CCCN(S(=O)(=O)c3ccc4[nH]c(=O)oc4c3)C2)cc1 (centres undefined)	.	.	?	.	1
COC(=O)C/C=C\[C@@H](C)[C@@H](/C=N\OC[C@@H](O)COCc1ccco1)NS(=O)(=O)c1ccc(C)cc1	.	.	.	-1%[12.9 µM]	.
CCOC1=C2[C@H]([C@H]3C(=O)N(c4ccccc4)C(=O)[C@H]3C1)[C@@H](C(C)C)N(S(=O)(=O)c1ccc(C)cc1)[C@H]2c1ccccc1	.	.	.	.	14
COc1ccc(CCN2CCC(CNC(=O)c3cnn(-c4cccc(Cl)c4)c3C3CCN(C(=O)OC(C)(C)C)CC3)CC2)cc1	.	.	-24%	.	-101*
COc1cc2c(cc1OC)CN(C(=S)NC(=O)c1ccccc1)CC2	?	-17%	2%	-1%	1
COc1cc(/C=C2/C(=O)NN(c3ccc(C)c(Cl)c3)C2=O)cc([N+](=O)[O-])c1O	-3%	28%	-31%	-21%	-30
Cc1onc(-c2ccccc2)c1-c1nnc(COC(=O)c2ccc(O)cc2)o1	?	-19%	?	.	2
Cc1ccc(C(=O)C(C)CN2CCCCC2)cc1 (centres undefined)	13µM*	13µM*	.	2%	9
Cc1ccc(S(=O)(=O)Cc2ccc(C(=O)NCc3cccs3)o2)cc1	3.7µM*	.	53%	0%	44
COc1ccc(-n2c(Cn3c(=O)sc4ccccc43)nnc2SC)cc1	1.9µM*	3%	3%	1%	4
Cc1cc(NCC2CCCO2)n2c(nc3ccccc32)c1C#N (centres undefined)	?	?	8%	-19%	-13
O=C(O)c1cccc2c(/C=N/Nc3ccccn3)c[nH]c12	93%	83%	0%	-28%	.
Cc1ccccc1C(=NCCCN(C)C)c1ccccc1C	2%	-13%	-5%	-8%	-27
CC(C)(C)c1cc(N2CCOCC2)n2ncc(-c3ccccc3)c2n1	-20%	.	-3%	6%	6
O=C(NCc1ccccc1CN1CCCC1)c1cc2cc(Cl)ccc2o1	?	13µM*	0%	.	0
COc1cc(C2c3cc4c(cc3OC(N3CCCC3)C2C)OCO4)cc(OC)c1O (centres undefined)	.	.	.	.	13
CCC(=O)N1c2ccc(S(=O)(=O)CCC(=O)N3CCN(c4ccccc4F)CC3)cc2CC1C (centres undefined)	?	-11%	22µM*	-7%	4
COc1ccc(C(=O)NC(=S)NCc2cccnc2)cc1Br	16%	-25%	-35%	-3%	?
Nc1nc2c(Cl)ccc(Cl)c2s1	8.3µM*	?	23%	-10%	?
COc1cccc(NC(=O)C2CCN(C(=O)[C@@H]3Cc4ccccc4CN3)CC2)c1	?	?	-4%	.	0
COc1ccc(CN2CSC(=S)N(Cc3ccc(OC)cc3)C2)cc1	?	12µM*	-16%	1%	11
